In PubChem BioAssay (NCI):
Compounds without any hit were thinned out: in the full panel of roughly 83,000, 20% have a hit.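 Note: values are percent growth. 100 is the growth of untreated cells, values between 100 and 0 indicate rising inhibition; between -100 and 0 indicates cell death.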 Values without a mark were called inactive. The source made the active and inactive calls. Rule for the calls: active = growth percent below 10; inactive = the rest.

How the values were obtained:
Test in all cases: NCI-60 one-dose screen, 48 h (100 = growth as untreated, 0 = no growth, -100 = all killed)
DU-145 prostate = test system: DU-145 prostate
K-562 leukemia = test system: K-562 leukemia
MALME-3M melanoma = test system: MALME-3M melanoma
MDA-MB-231 breast = test system: MDA-MB-231 breast
RXF 393 renal = test system: RXF 393 renal
SF-268 CNS = test system: SF-268 CNS
SF-295 CNS = conditions: 10 µM unless noted
SF-539 CNS = test system: SF-539 CNS
UACC-257 melanoma = test system: UACC-257 melanoma
M14 melanoma = test system: M14 melanoma

Question: `C[C@]12CC[C@@H](OC(=O)N(CCCl)N=O)C[C@@H]1CC[C@@H]1[C@@H]2CC[C@]2(C)C(=O)CC[C@@H]12` was tested. Which growth (DU-145 prostate; 10 µM unless noted) did it give?
Answer: -0.658% (active)

Question: What about the growth (K-562 leukemia; 10 µM unless noted) of the same compound?
Answer: 23.2%

Question: And the growth (MALME-3M melanoma; 10 µM unless noted)?
Answer: 108%

Question: What about the growth (MDA-MB-231 breast; 10 µM unless noted) of the same compound?
Answer: 81.9%

Question: What about the growth (RXF 393 renal; 10 µM unless noted) of the same compound?
Answer: 78%

Question: What about the growth (SF-268 CNS; 10 µM unless noted) of the same compound?
Answer: 30.6%

Question: What about the growth (SF-295 CNS) of the same compound?
Answer: -15.7% (active)

Question: What about the growth (SF-539 CNS; 10 µM unless noted) of the same compound?
Answer: 1.49% (active)

Question: What about the growth (UACC-257 melanoma; 10 µM unless noted) of the same compound?
Answer: 76.2%

Question: For `Oc1ccccc1C=NCCN=Cc1ccccc1O.[Fe]`, which growth (DU-145 prostate; 10 µM unless noted) is on record?
Answer: 104%

Question: What about the growth (K-562 leukemia; 10 µM unless noted) of the same compound?
Answer: 85.3%

Question: What about the growth (MALME-3M melanoma; 10 µM unless noted) of the same compound?
Answer: 69.7%

Question: What about the growth (MDA-MB-231 breast; 10 µM unless noted) of the same compound?
Answer: 34.9%

Question: And the growth (RXF 393 renal; 10 µM unless noted)?
Answer: 98.8%

Question: And the growth (SF-268 CNS; 10 µM unless noted)?
Answer: 97.4%

Question: What about the growth (SF-295 CNS) of the same compound?
Answer: 85%

Question: What about the growth (SF-539 CNS; 10 µM unless noted) of the same compound?
Answer: 88.8%

Question: What about the growth (UACC-257 melanoma; 10 µM unless noted) of the same compound?
Answer: 46.9%

Question: Which results are given for `CC(=O)OCC1OC([S-])C(OC(C)=O)C(OC(C)=O)C1OC(C)=O.[Au+].c1ccc(CN2[CH-]N(Cc3ccccc3)C(c3ccccc3)=C2c2ccccc2)cc1`?
Answer: growth (DU-145 prostate; 4.75 µM): 10.1%; growth (DU-145 prostate; 10 µM): 11.3%; growth (K-562 leukemia; 4.75 µM): -15.1% (active); growth (K-562 leukemia; 10 µM): -6.23% (active); growth (MALME-3M melanoma; 4.75 µM): -20.1% (active); growth (MALME-3M melanoma; 10 µM): -49% (active); growth (MDA-MB-231 breast; 4.75 µM): -43.6% (active); growth (MDA-MB-231 breast; 10 µM): -55.7% (active); growth (RXF 393 renal; 4.75 µM): -65.4% (active); growth (RXF 393 renal; 10 µM): -75% (active); growth (SF-268 CNS; 4.75 µM): -6.05% (active); growth (SF-268 CNS; 10 µM): -36% (active); growth (SF-539 CNS; 4.75 µM): 14.3%; growth (SF-539 CNS; 10 µM): 41.8%; growth (UACC-257 melanoma; 4.75 µM): -17.4% (active); growth (UACC-257 melanoma; 10 µM): 20.6%; growth (M14 melanoma; 4.75 µM): 8.95% (active); growth (M14 melanoma; 10 µM): -12% (active)

Question: `C[C@]12C[C@H](c3ccoc3)OC(=O)[C@H]1CC[C@@]1(C)[C@@H]2[C@H]2C=C[C@]1(O)C(=O)O2` was tested. Which growth (DU-145 prostate; 10 µM unless noted) did it give?
Answer: 109%

Question: And the growth (K-562 leukemia; 10 µM unless noted)?
Answer: 76.9%

Question: And the growth (MALME-3M melanoma; 10 µM unless noted)?
Answer: 101%

Question: What about the growth (MDA-MB-231 breast; 10 µM unless noted) of the same compound?
Answer: 102%

Question: And the growth (RXF 393 renal; 10 µM unless noted)?
Answer: 102%

Question: And the growth (SF-268 CNS; 10 µM unless noted)?
Answer: 98.3%

Question: What about the growth (SF-295 CNS) of the same compound?
Answer: 91.1%

Question: What about the growth (SF-539 CNS; 10 µM unless noted) of the same compound?
Answer: 92.4%

Question: And the growth (UACC-257 melanoma; 10 µM unless noted)?
Answer: 86.2%

Question: With `OCCNC1CCCCC1` as the compound, how does the growth (DU-145 prostate; 10 µM unless noted) read?
Answer: 107%

Question: What about the growth (K-562 leukemia; 10 µM unless noted) of the same compound?
Answer: 101%

Question: What about the growth (MALME-3M melanoma; 10 µM unless noted) of the same compound?
Answer: 112%

Question: And the growth (MDA-MB-231 breast; 10 µM unless noted)?
Answer: 114%

Question: And the growth (RXF 393 renal; 10 µM unless noted)?
Answer: 118%

Question: What about the growth (SF-268 CNS; 10 µM unless noted) of the same compound?
Answer: 102%

Question: And the growth (SF-295 CNS)?
Answer: 111%

Question: And the growth (SF-539 CNS; 10 µM unless noted)?
Answer: 103%

Question: What about the growth (UACC-257 melanoma; 10 µM unless noted) of the same compound?
Answer: 112%

Question: For `C=CCOC(=O)C(Br)CC` (stereo not drawn), which growth (DU-145 prostate; 10 µM unless noted) is on record?
Answer: 108%

Question: And the growth (K-562 leukemia; 10 µM unless noted)?
Answer: 107%

Question: And the growth (MALME-3M melanoma; 10 µM unless noted)?
Answer: 99.9%

Question: What about the growth (MDA-MB-231 breast; 10 µM unless noted) of the same compound?
Answer: 93.6%

Question: What about the growth (RXF 393 renal; 10 µM unless noted) of the same compound?
Answer: 118%

Question: What about the growth (SF-268 CNS; 10 µM unless noted) of the same compound?
Answer: 106%

Question: What about the growth (SF-295 CNS) of the same compound?
Answer: 109%

Question: What about the growth (SF-539 CNS; 10 µM unless noted) of the same compound?
Answer: 100%

Question: And the growth (UACC-257 melanoma; 10 µM unless noted)?
Answer: 104%

Question: For `CCCC[C@H]1C(=O)O[C@H](C)[C@H](NC(=O)c2cccc(NC=O)c2O)C(=O)O[C@@H](C)[C@@H]1OC(=O)CC(C)C`, which growth (DU-145 prostate; 10 µM unless noted) is on record?
Answer: 85.9%

Question: What about the growth (K-562 leukemia; 10 µM unless noted) of the same compound?
Answer: 26.4%

Question: And the growth (MALME-3M melanoma; 10 µM unless noted)?
Answer: 44%

Question: What about the growth (MDA-MB-231 breast; 10 µM unless noted) of the same compound?
Answer: 58.7%

Question: What about the growth (RXF 393 renal; 10 µM unless noted) of the same compound?
Answer: 6.91% (active)

Question: And the growth (SF-268 CNS; 10 µM unless noted)?
Answer: 46.6%

Question: And the growth (SF-295 CNS)?
Answer: 9.04% (active)

Question: And the growth (SF-539 CNS; 10 µM unless noted)?
Answer: 39.3%

Question: What about the growth (UACC-257 melanoma; 10 µM unless noted) of the same compound?
Answer: 42.8%

Question: `N#CC(NC(=O)CCl)=C(Cl)Cl` was tested. Which growth (DU-145 prostate; 10 µM unless noted) did it give?
Answer: 44.1%

Question: What about the growth (K-562 leukemia; 10 µM unless noted) of the same compound?
Answer: -23.6% (active)

Question: And the growth (MALME-3M melanoma; 10 µM unless noted)?
Answer: -79.1% (active)

Question: And the growth (MDA-MB-231 breast; 10 µM unless noted)?
Answer: 1.44% (active)

Question: What about the growth (RXF 393 renal; 10 µM unless noted) of the same compound?
Answer: -78% (active)

Question: What about the growth (SF-268 CNS; 10 µM unless noted) of the same compound?
Answer: 28.9%

Question: What about the growth (SF-295 CNS) of the same compound?
Answer: 89.9%

Question: What about the growth (SF-539 CNS; 10 µM unless noted) of the same compound?
Answer: 5.84% (active)

Question: What about the growth (UACC-257 melanoma; 10 µM unless noted) of the same compound?
Answer: 3.34% (active)

Question: For `O=S(=O)(c1ccc(O)cc1)c1ccccc1O`, which growth (DU-145 prostate; 10 µM unless noted) is on record?
Answer: 111%

Question: What about the growth (K-562 leukemia; 10 µM unless noted) of the same compound?
Answer: 98%

Question: What about the growth (MALME-3M melanoma; 10 µM unless noted) of the same compound?
Answer: 113%

Question: What about the growth (MDA-MB-231 breast; 10 µM unless noted) of the same compound?
Answer: 98.9%

Question: And the growth (RXF 393 renal; 10 µM unless noted)?
Answer: 117%

Question: And the growth (SF-268 CNS; 10 µM unless noted)?
Answer: 97.3%

Question: What about the growth (SF-295 CNS) of the same compound?
Answer: 112%

Question: What about the growth (SF-539 CNS; 10 µM unless noted) of the same compound?
Answer: 103%

Question: What about the growth (UACC-257 melanoma; 10 µM unless noted) of the same compound?
Answer: 111%

Question: Which growth (DU-145 prostate; 10 µM unless noted) does the source give for `CC/C(Cc1ccccc1)=C(\c1ccc(OCCN2CCCC2)cc1)c1ccc(OC(=O)NCc2ccccc2)cc1` here?
Answer: 61.1%

Question: And the growth (K-562 leukemia; 10 µM unless noted)?
Answer: -39.1% (active)

Question: What about the growth (MALME-3M melanoma; 10 µM unless noted) of the same compound?
Answer: -59.6% (active)

Question: And the growth (MDA-MB-231 breast; 10 µM unless noted)?
Answer: 51.6%

Question: And the growth (RXF 393 renal; 10 µM unless noted)?
Answer: 56.5%

Question: What about the growth (SF-268 CNS; 10 µM unless noted) of the same compound?
Answer: 67.7%

Question: What about the growth (SF-295 CNS) of the same compound?
Answer: 86.2%

Question: What about the growth (SF-539 CNS; 10 µM unless noted) of the same compound?
Answer: 59%

Question: What about the growth (UACC-257 melanoma; 10 µM unless noted) of the same compound?
Answer: 58.1%

Question: Which growth (DU-145 prostate; 10 µM unless noted) does the source give for `CCC1(NC(=O)c2cc(F)c(F)c(F)c2F)C(=O)NC(=O)N(C(C)C)C1=O` (stereo not drawn) here?
Answer: 143%

Question: What about the growth (K-562 leukemia; 10 µM unless noted) of the same compound?
Answer: -26.7% (active)

Question: What about the growth (MALME-3M melanoma; 10 µM unless noted) of the same compound?
Answer: 90.4%

Question: What about the growth (MDA-MB-231 breast; 10 µM unless noted) of the same compound?
Answer: 81.5%

Question: What about the growth (RXF 393 renal; 10 µM unless noted) of the same compound?
Answer: 79.8%

Question: And the growth (SF-268 CNS; 10 µM unless noted)?
Answer: 114%

Question: What about the growth (SF-295 CNS) of the same compound?
Answer: 107%

Question: What about the growth (SF-539 CNS; 10 µM unless noted) of the same compound?
Answer: 97.5%

Question: What about the growth (UACC-257 melanoma; 10 µM unless noted) of the same compound?
Answer: 70.4%
